The source of these data is PubChem BioAssay.

Each structure is given as a SMILES string. The source made the active and inactive calls.

The target in assay [1] is Albumin (Bos taurus) (UniProt P02769). As to the kind of experiment: bovine serum albumin binders on microarray, profiling panel, artefact control for SMM control protein annotation, biochemical, small-molecule microarray, Alexa647 label, 635/667 nm fluorescence (AID 1118).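 Further: score merges 667 nm emission intensity and signal-to-noise per printed compound spot.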 Particulars: BSA-A647 binding, fluorescence 635 nm, higher = more signal.
Chain of Albumin (Bos taurus) (P02769 whole entry, looked up): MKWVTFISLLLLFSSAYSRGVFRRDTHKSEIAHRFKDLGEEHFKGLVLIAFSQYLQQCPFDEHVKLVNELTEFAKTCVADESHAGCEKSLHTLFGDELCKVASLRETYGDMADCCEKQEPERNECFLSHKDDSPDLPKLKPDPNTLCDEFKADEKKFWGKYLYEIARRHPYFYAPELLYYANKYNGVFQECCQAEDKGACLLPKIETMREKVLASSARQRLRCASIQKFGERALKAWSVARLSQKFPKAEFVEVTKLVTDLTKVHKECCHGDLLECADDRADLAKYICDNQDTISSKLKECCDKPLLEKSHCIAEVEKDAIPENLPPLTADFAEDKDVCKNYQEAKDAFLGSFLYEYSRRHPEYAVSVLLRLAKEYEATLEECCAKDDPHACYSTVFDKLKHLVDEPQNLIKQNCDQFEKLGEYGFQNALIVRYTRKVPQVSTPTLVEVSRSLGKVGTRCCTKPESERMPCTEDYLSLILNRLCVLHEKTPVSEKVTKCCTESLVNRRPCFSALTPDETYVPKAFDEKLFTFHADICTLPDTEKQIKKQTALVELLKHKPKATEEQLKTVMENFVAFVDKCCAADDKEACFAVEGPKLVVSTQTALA
Assay [2] can be described thus: small-molecule microarray binders of probe aXIP, primary screen, biochemical, NeuroSMM set, 635/667 nm fluorescence (AID 1119).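 Further: probe is the protein aXip251-270 applied at 1 µg/mL to compound-printed slides; binding of probe to printed compounds measured as 667 nm fluorescence plus signal to noise.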 Particulars: higher = more signal, called active from +8 up or from −8 down.
The nature of assay [3]: small-molecule binders of probe aNOTCH3, primary screen, biochemical, small-molecule microarray, 635/667 nm fluorescence (AID 1120).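 Further: probe is a biotin-tagged antibody raised against NOTCH3 rather than NOTCH3 protein; score merges spot fluorescence near 667 nm with spot signal to noise.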 Particulars: higher = more signal.
The nature of assay [4]: small-molecule binders of probe aNOTCH2, primary screen, biochemical, small-molecule microarray, 635/667 nm fluorescence (AID 1121).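 Further: score merges feature fluorescence read at 667 nm with its signal to noise.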 The note with it: higher = more signal.
In assay [5] the target is Carbonic anhydrase 2 (Homo sapiens) (UniProt P00918). Kind of assay: CAII small-molecule binders, profiling panel, biochemical, small-molecule microarray, Alexa647-labelled CAII (AID 1122). The note with it: CAII-A647 binding fluorescence, higher = more signal.
A short description of assay [6]: COS7 lysate on small-molecule microarray, probe aHis, 635 nm (AID 1123).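 Further: z-score combines 667nm fluorescence intensity with signal-to-noise per printed compound spot.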 The note with it: COS7 cell lysate, fluorescence, higher = more signal.
A short description of assay [7]: compound binding in COS7 lysate, probe aLAP1, primary screen, cell lysate, small-molecule microarray (AID 1124).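 Further: lysate comes from COS7 cells expressing LAP1 and is applied at 0.3 µg/mL; score merges spot fluorescence near 667 nm with signal-to-noise over triplicate slides.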 The note with it: probe aLAP1, fluorescence, higher = more signal.
Assay [8] deals with Sam68 (KHDRBS1). As to the kind of experiment: Sam68 small-molecule binders, primary screen, biochemical, small-molecule microarray, 635 nm fluorescence (AID 1125).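 Further: score merges 667 nm channel intensity with signal to noise over triplicate slides.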 Particulars: small-molecule microarray binding, higher = more signal.
Assay [9] deals with Chordin-like protein 2 (CHRDL2). As to the kind of experiment: CHRDL2 small-molecule binders, primary screen, biochemical, small-molecule microarray, 635 nm fluorescence (AID 1126).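 Further: printed compound slides probed with Chrdl2 protein at 4 µg/mL for 1 h at 4 C; score merges 667 nm emission intensity with signal to noise over three replicate slides.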 The note with it: small-molecule microarray binding, fluorescence 635 nm; higher = more signal.
The target in assay [10] is Concanavalin-A (Canavalia ensiformis) (UniProt P02866). As to the kind of experiment: ConA small-molecule binders, primary screen, artefact control for SMM control protein annotation, biochemical, small-molecule microarray, Alexa647 label, 635 nm (AID 1127).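 Further: z combines 667 nm emission intensity with signal-to-noise across three replicate slides.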 The note with it: ConA-A647 binding fluorescence, higher = more signal.
Chain of Concanavalin-A (Canavalia ensiformis) (P02866 whole entry, looked up): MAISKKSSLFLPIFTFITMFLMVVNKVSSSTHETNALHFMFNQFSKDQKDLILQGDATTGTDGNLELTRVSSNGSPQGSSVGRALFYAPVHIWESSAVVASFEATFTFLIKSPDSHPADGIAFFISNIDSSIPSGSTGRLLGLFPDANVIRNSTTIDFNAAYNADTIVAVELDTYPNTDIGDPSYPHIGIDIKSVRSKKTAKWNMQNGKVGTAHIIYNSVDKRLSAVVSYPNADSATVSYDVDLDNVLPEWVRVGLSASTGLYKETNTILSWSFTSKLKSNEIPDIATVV
Assay [11] in a line: anti-His antibody binders, primary screen, artefact control for SMM control protein annotation, biochemical, small-molecule microarray, 635 nm fluorescence (AID 1128).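 Further: score merges feature fluorescence with signal-to-noise for each printed compound spot.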 The note with it: anti-His Alexa647 antibody binding, higher = more signal.
In assay [12] the test system is Human papillomavirus type 1a E7 protein (residues 1-88). Kind of assay: HPV1a E7 small-molecule binders, primary screen, biochemical, small-molecule microarray, residues 1-88, 635 nm (AID 1129). The note with it: small-molecule microarray binding, fluorescence 635 nm; higher = more signal.
The target in assay [13] is Focal adhesion kinase 1 (Homo sapiens) (UniProt Q05397). Kind of assay: small-molecule microarray binders of FAK, primary screen, biochemical, 635/667 nm fluorescence, BSA, DTT (AID 1130).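 Further: composite of spot emission at 667 nm and signal to noise over triplicate slides.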 Particulars: PTK2 binding, 635 nm fluorescence, higher = more signal.
Chain of Focal adhesion kinase 1 (Homo sapiens) (Q05397 whole entry, looked up): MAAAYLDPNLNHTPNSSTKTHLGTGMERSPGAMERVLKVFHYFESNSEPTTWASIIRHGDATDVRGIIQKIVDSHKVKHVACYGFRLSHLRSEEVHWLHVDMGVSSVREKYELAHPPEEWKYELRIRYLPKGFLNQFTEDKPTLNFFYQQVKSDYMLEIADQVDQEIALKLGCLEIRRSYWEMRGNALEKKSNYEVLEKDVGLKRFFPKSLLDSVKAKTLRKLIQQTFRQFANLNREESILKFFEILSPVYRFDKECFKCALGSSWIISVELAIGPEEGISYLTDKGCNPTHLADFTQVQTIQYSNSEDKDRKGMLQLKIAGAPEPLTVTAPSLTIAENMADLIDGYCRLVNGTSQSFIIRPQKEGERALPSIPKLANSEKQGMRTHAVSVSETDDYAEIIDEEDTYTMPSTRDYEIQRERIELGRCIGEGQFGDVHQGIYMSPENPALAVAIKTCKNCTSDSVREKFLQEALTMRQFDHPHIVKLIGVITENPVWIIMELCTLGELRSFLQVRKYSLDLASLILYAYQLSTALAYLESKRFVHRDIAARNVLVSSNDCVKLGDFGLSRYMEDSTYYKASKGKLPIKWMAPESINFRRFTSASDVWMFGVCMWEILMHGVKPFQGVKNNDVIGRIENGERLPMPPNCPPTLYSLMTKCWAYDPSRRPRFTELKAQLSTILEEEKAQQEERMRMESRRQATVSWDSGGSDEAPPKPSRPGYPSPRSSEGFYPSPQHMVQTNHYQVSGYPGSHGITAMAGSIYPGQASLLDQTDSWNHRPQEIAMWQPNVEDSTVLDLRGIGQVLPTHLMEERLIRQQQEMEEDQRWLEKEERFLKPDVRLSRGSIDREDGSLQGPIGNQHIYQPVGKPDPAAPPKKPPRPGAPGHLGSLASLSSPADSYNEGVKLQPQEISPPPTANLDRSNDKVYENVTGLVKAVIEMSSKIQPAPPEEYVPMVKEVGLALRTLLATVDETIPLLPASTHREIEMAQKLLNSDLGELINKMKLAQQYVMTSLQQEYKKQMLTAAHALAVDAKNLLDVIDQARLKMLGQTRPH
Assay [14] relates to Fibrinogen (Alexa647-labelled). Kind of assay: fibrinogen binders on compound microarrays, profiling panel, artefact control for SMM control-protein annotation, biochemical, small-molecule microarray, 635/667 nm fluorescence (AID 1131).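 Further: z-score merges 667 nm fluorescence with per-spot signal-to-noise over triplicate slides.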 Particulars: fibrinogen-A647 binding fluorescence, higher = more signal.
For assay [15], the target named is Follistatin (Homo sapiens) (UniProt P19883). Kind of assay: follistatin binders on small-molecule microarrays, primary screen, biochemical, small-molecule microarray, 635/667 nm fluorescence (AID 1132). The note with it: FST binding, 635 nm fluorescence, higher = more signal.
Chain of Follistatin (Homo sapiens) (P19883 whole entry, looked up): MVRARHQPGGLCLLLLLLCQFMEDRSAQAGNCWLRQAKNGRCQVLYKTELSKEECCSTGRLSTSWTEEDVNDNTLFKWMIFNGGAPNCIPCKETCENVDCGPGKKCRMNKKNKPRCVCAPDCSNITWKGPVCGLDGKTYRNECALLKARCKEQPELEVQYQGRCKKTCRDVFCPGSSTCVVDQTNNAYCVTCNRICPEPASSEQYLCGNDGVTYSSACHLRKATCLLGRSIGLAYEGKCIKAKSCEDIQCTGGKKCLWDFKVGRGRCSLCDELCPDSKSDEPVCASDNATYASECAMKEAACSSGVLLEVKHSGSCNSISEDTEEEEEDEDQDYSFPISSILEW
The target in assay [16] is Fibroblast growth factor 2 (Homo sapiens) (UniProt P09038). As to the kind of experiment: FGF2 binders on small-molecule microarrays, primary screen, biochemical, small-molecule microarray, 635/667 nm fluorescence (AID 1133). Particulars: small-molecule microarray binding, FGF2, fluorescence 635/667; higher = more signal.
Chain of Fibroblast growth factor 2 (Homo sapiens) (P09038 whole entry, looked up): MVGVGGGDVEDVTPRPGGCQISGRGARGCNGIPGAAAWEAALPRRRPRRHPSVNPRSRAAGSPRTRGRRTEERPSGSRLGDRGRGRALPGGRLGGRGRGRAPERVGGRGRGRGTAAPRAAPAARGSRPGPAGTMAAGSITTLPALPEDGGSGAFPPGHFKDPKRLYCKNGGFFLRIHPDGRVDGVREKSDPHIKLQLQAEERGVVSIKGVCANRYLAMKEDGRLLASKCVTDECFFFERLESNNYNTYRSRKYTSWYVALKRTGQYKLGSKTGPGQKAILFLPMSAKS
Assay [17] in a line: mitochondrial membrane potential change in A549 cells, profiling panel, cell-based, JC-1 fluorescence, basal, 24 h, 100 nL (AID 1138).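 Further: A549 lung adenocarcinoma cells under basal conditions with no added stimulus; test concentration not given here.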 Particulars: higher = more signal.
In assay [18] the test system is Lefty1. Kind of assay: Lefty1 binders on small-molecule microarrays, primary screen, biochemical, small-molecule microarray, 635/667 nm fluorescence (AID 1139). Particulars: small-molecule microarray binding, fluorescence 635/667; higher = more signal.
The subject of assay [19] is wheat germ agglutinin (Triticum aestivum), Alexa647-labelled. As to the kind of experiment: wheat germ agglutinin binders on compound microarrays, profiling panel, artefact control for SMM control-protein annotation, biochemical, small-molecule microarray, 635/667 nm fluorescence (AID 1140).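 Further: score merges 667 nm feature emission with signal to noise over triplicate slides.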 The note with it: WGA-A647 binding, 635 nm fluorescence, higher = more signal.
Assay [20] addresses Luciferin 4-monooxygenase (Photinus pyralis) (UniProt P08659). Kind of assay: firefly luciferase enzyme inhibitors, primary screen, biochemical, luminescence, purified enzyme, 2006 set (AID 1141).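 Further: cell-free assay with purified firefly luciferase at 100 ng per well in PBS; test concentration not given here.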 Particulars: SteadyGlo luminescence, 30 min, higher = more signal, called active from +8 up or from −8 down.

Chain of Luciferin 4-monooxygenase (Photinus pyralis) (P08659 whole entry, looked up): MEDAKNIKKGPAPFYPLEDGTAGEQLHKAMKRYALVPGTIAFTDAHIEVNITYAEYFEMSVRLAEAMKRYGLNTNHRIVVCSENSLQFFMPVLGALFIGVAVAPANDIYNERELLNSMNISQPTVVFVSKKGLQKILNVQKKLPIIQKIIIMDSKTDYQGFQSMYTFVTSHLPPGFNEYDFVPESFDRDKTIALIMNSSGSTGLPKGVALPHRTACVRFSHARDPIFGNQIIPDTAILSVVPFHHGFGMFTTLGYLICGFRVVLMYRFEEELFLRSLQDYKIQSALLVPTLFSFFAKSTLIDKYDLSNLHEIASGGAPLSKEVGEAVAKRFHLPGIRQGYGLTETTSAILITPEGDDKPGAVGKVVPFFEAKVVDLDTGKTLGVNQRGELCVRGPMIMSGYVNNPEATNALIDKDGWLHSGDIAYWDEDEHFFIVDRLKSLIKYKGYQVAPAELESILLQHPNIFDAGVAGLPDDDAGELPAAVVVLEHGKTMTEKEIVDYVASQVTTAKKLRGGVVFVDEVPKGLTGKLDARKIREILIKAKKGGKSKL

On to `CC(CCN1CCCCc2nc(C)c(C)cc21)=NOC(C)CN1CCCc2nc(C)c(C)cc21` (stereo not given), for which the composite z-score in assay [1] was 0.493; in assay [3], 0.721; in assay [4] it was 0.153; in assay [5] it was 0.533; in assay [6] it was 1.79; in assay [7], 0.257. In addition, the composite z-score is 1.29 in assay [8]; 1.2 in [9]; 1.14 in assay [10]; -0.756 in assay [11]; 1.12 in assay [12]; 0.671 in assay [13]. Also, the composite z-score in assay [14] was determined as 0.651; in assay [15], 1.36; in assay [16] it was 0.97; in [18] it was 1.45; in [19] it was 0.766. Moreover, the composite Z-score in [2] is 1.69 (inactive). The z-score in [17] is -0.12; in assay [20], -0.0885 (inactive).

As to `CCCCc1nc2c(c3c1C[C@H](C)OC3)CN(CCC(C)C)CC2`, the composite z-score in assay [1] was 0.627; in [3], -0.0343; in assay [4], -0.16; in assay [5], 0.221; in assay [6], 1.68; in assay [7], 0.44. Moreover, the composite z-score in assay [8] came to 1.31; in assay [9] it was 0.388; in assay [10], 0.934; in assay [11] it was 0.965; in assay [12] it was 1.13; in [13] it was 0.0171. For the same compound, the composite z-score in [14] was 0.928; in [15], 0.818; in [16], 0.732; in assay [18] it was 1.17; in [19], 0.399. Moreover, in [2], the composite Z-score was -0.214 (inactive). Also, the z-score in assay [17] was 1.8; in assay [20], -0.438 (inactive).

As for `C=C(/C(=C/C[C@H](OC(=O)c1ccncc1)c1ccc(OCCO)cc1)c1cnc2ccccc2c1)C(C)C`, the composite z-score in assay [1] is 0.139; in assay [3], 0.173; in assay [4], -0.118; in [5], 0.946; in [6] it was 0.118; in assay [7], 0.62. Besides, the composite z-score in [8] turned out to be 1.32; in assay [9] it was 1.14; in assay [10], 1.16; in [11], 0.426; in [12], 1.21; in assay [13], 0.144. Further, the composite z-score came to 0.853 in assay [14]; 1.47 in assay [15]; 1.82 in assay [16]; 1.52 in assay [18]; 0.843 in [19]. In addition, the composite Z-score in assay [2] was 0.184 (inactive). Besides, the z-score in assay [17] is 1.26; in [20] it was -2.12 (inactive).

On to `O=C1C[C@@H](O)[C@@H](O)[C@@H]2[C@@H]3C(=O)N(c4cccc(Oc5ccccc5)c4)C(=O)[C@@H]3CC[C@@H]12`, for which the composite z-score is 0.164 in [1]; 0.0496 in assay [3]; 0.0364 in assay [4]; 0.285 in [5]; 0.625 in assay [6]; 0.318 in assay [7]. For the same compound, the composite z-score in [8] stood at 1.03; in [9] it was 0.364; in assay [10], 0.899; in assay [11] it was 0.161; in assay [12], 0.783; in [13], 0.35. Moreover, the composite z-score worked out at 0.725 in assay [14]; 0.91 in assay [15]; 0.679 in assay [16]; 0.661 in [18]; 0.428 in assay [19]. The composite Z-score in assay [2] is -0.397 (inactive). Also, the z-score is 0.844 in [17] and -0.44 (inactive) in [20].

In the case of `COc1ccc([Si](C)(C)[C@@H]2[C@@H](CC(=O)N3CCC[C@H]3CO)O[C@]3(C(=O)N(Cc4cccc(N5CCC5=O)c4)c4ccccc43)[C@H]2C)cc1`, the composite z-score in [1] was 0.263; in assay [3], 0.239; in assay [4], -0.0288; in assay [5], 0.14; in assay [6] it was 2.25; in assay [7] it was 0.317. In addition, the composite z-score in assay [8] worked out at 1.31; in assay [9] it was 0.453; in assay [10], 0.811; in assay [11], 0.97; in [12] it was 1.18; in assay [13], 0.418. Also, the composite z-score in assay [14] came to 0.809; in assay [15], 0.907; in [16] it was 0.402; in assay [18] it was 0.917; in [19] it was 0.81. Besides, in assay [2], the composite Z-score is 0.188 (inactive). In addition, the z-score in assay [17] is 1.04; in assay [20] it was -1.69 (inactive).
